# Most compounds without a hit are left out; they make up all but 1.4% or so of the library.
# Furin inh = inhibitors of human furin | purified furin, fluorogenic substrate cleavage | inhibition, % at 20 µM or 30 µM | actives 0.061% (n = 220,000) | AID 463115; in the data active means inhibition above about 25%
# Pf gamet viab = inhibitors of late stage P. falciparum gametocyte viability. actives 0.065% (n = 150,000). AID 743093. inhibition, % at 10.9 µM. P. falciparum stage V gametocytes, ATP luminescence, 24 h;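 active means inhibition above the mean plus 3 SD of compounds within the control limits, set per campaign, cut at about 38% in these data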;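 further: 0% = DMSO wells and 100% = medium only without gametocytes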
# HSV replic up = increases HSV replication in cells | HSV replication augmentation in cells, fold increase | maximum fold increase | actives 0.005% (n = 220,000) | AID 1956; in the data active means maximum fold increase above about 1.5; tested in PC3 cells
# EP2 modulator = EP2 receptor (human) modulation. actives 0.83% (n = 260,000). P43116. AID 940. EP2-expressing cells, cAMP HTRF FRET, PGE2 co-stimulation. induction, % at 25 µM;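 active means compounds whose cAMP rise, as percent of the full-agonist control response, exceeds 60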;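 further: rat C6 glioma line stably carrying human EP2 under a CMV promoter; the protocol text gives 20 µM as final concentration; 100% = response of wells given 1 µM PGE2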
# Target sequence (P43116 whole entry, looked up): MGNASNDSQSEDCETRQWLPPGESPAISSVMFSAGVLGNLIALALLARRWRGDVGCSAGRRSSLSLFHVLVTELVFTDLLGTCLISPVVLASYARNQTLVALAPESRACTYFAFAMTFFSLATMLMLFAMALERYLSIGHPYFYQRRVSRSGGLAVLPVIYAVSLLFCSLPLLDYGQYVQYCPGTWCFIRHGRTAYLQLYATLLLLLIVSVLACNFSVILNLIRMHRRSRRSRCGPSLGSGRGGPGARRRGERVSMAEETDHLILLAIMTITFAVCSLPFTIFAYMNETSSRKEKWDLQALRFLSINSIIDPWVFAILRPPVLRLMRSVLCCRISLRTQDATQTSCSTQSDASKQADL
# EP2 antag = inhibitors of human EP2 prostaglandin E2 receptor; AID 1422; actives 0.52% (n = 260,000); C6 glioma cells expressing human EP2, cAMP TR-FRET; cells stimulated with saturating PGE2; inhibition, % at 25 µM; P43116;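 active means percent inhibition above 40 after rounding to a whole number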;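 further: rat C6 glioma host cells with rolipram phosphodiesterase inhibitor present; the protocol text gives 20 µM as final concentration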
# * = called active by the depositor; i = inactive; ? = inconclusive; nt = no result shown; ! = a repeat was not active.
SMILES,Furin inh,Pf gamet viab,HSV replic up,EP2 modulator,EP2 antag
Cc1nnc(Sc2nc3c(c(=O)n(C)c(=O)n3C)n2Cc2ccccc2Cl)s1,-8,-3,i,nt,1
COC(=O)CSc1ccc(-c2nc3ccc(C)cc3[nH]2)cn1,-7,nt,i,-22,59*
C=Cn1c(C(=O)O)ccc1-c1ccc(C)cc1,nt,nt,nt,-26,7
O=S1(=O)CCN(Cc2ccc(F)cc2)CC1,-32,10,i,-5,8
O=C(C[n+]1cc(-c2ccc(Cl)cc2)n2c1CCC2)N1c2ccccc2Sc2ccccc21,-18,-18,i,3,3
COC(=O)c1cc([N+](=O)[O-])c(-n2ccnc2)c([N+](=O)[O-])c1,-8,2,i,63*,5
C#CCOc1nc(C)cc(C)c1S(=O)(=O)c1ccccc1C,-8,-7,i,57,3
CCOC(=O)C1=C(C)NC(=S)N(C(C)=O)C1c1ccccc1 (centres undefined),-9,1,i,65*,nt
CC1(C)OC[C@@H]2O[C@H](n3cnc4c(N)nc(Cl)nc43)[C@H](OS(C)(=O)=O)[C@H]2O1,nt,nt,nt,-19,56*
S=c1nc(-c2cc(Cl)ccc2Cl)[nH][nH]1,-23,1,i,58,41*
O=C(NC1CCCCC1)C(c1ccco1)N(C(=O)Cc1cccs1)c1ccc(F)cc1 (centres undefined),nt,nt,nt,66*,10
COC(OC)c1ccc(C#N)c(SCc2ccccc2)n1,-30,-17,i,21,11
COc1cccc2c1C(=O)c1c(O)c3c(c(O)c1C2=O)C[C@](O)(C(=O)CO)C[C@@H]3O[C@@H]1C[C@H](N)[C@@H](O)[C@H](C)O1,nt,nt,nt,31,40*
c1cncc(CSc2nnc3c4ccccc4nc(C4CCCCC4)n23)c1,nt,nt,nt,65*,9
COc1ccccc1C(=O)NCc1ccccc1,-13,6,i,23,7
C/C=C/c1ccc(OCCCCOc2ccccc2C(C)=O)c(OC)c1,-16,7,i,-14,7
CCN(CC)c1c([N+](=O)[O-])c(=O)n(C)c2ccccc12,-16,13,i,22,6
CC(C)(C)NCC(O)c1ccc(O)c(CO)c1 (centres undefined),nt,nt,i,78*!,14
CCc1ccc2[nH]c(=O)c(CN(CC3CCCO3)C(=S)NCc3ccccc3)cc2c1 (centres undefined),nt,nt,nt,66*,12
O=C(Nc1ccccc1)c1nnsc1S(=O)c1ccc(Cl)cc1 (centres undefined),-14,13,i,-26,142*
COc1ccc(CNc2nc3ccccc3n2C)c(OC)c1,-20,11,i,-21,6
O=C(Cn1sc2ccccc2c1=O)NC12CC3CC(CC(C3)C1)C2,-19,nt,i,-50,132*
C=C(C)COc1ccc(-c2nc(N)nc(C)c2-c2ccc(OC)cc2)c(O)c1,-11,nt,i,12,16
OC1C2CN3CCN(C2)CC1(Cc1ccccc1)C3 (centres undefined),30*,nt,i,-8,-1
CCCS(=O)(=O)c1ccc(COC(=O)c2cccc(NC(=O)C(C)C)c2)cc1,-14,-12,i,-31,5
SMILES,Furin inh,Pf gamet viab,HSV replic up,EP2 modulator,EP2 antag
COc1ccc2c(c1)c(CC(=O)O)c(C)n2Cc1ccc(F)cc1,nt,nt,nt,17,8
CCN1/C(=C/c2ccc3cc(C)ccc3[n+]2CC)Sc2ccccc21,25,5,nt,-71,55*
COc1ccc(C(O)CN2CCC3(CC2)CC(O)c2ccc4ccccc4c2O3)cc1 (centres undefined),nt,nt,nt,-93,9
C=C(C)CSc1nc2c(c(=O)n(C)c(=O)n2C)n1Cc1ccccc1Cl,nt,nt,nt,74*,9
N#C/C(C(=O)NCCc1ccccc1)=C1/N=C(NC(=O)c2cccs2)c2ccccc21,-5,23,i,63*,13
O=C1c2ccccc2C(=O)N1c1ccc(Cc2ccc(N3C(=O)c4ccccc4C3=O)cc2)cc1,nt,nt,nt,15,49*
Cc1cc(C)c(S(=O)(=O)/N=C2/C=C(Sc3ncn[nH]3)C(=O)c3ccccc32)cc1C,-8,-3,i,-80,104*
CCc1ccc2[nH]c(=O)c(CN(CC3CCCO3)C(=S)NC3CCCCC3)cc2c1 (centres undefined),nt,nt,nt,82*,10
CC(C)C1OC2(C)OC(=N)C1(C#N)C(C#N)(C#N)C2c1ccccc1 (centres undefined),-5,-21,?,13,9
O=C(C1=C(O)C(=O)N(Cc2ccco2)C1c1cccnc1)c1cc2ccccc2o1 (centres undefined),-23,nt,i,53,47*
COc1cc(S(=O)(=O)N(Cc2ccc(C)cc2)Cc2ccco2)ccc1-n1cnnn1,-20,nt,i,26,2
S=C(NCCc1ccccc1)Nc1ccccn1,-18,-4,i,-4,1
CCCn1c(=O)c(C(=O)Nc2ccccc2OC)c(O)c2ccccc21,nt,nt,nt,67*,14
O=C(OCN1C(=O)c2ccccc2C1=O)C1CCCCC1,-22,nt,i,13,11
CCOC(=O)c1cc(NC(=O)N2CCCc3ccccc32)c(C)nc1C,-30,nt,i,-2,11
COc1ccccc1NC(=O)c1ccccc1NC(=O)c1cc(Cl)ccc1NC(=O)c1ccco1,6,39*,i,42,4
CCc1n[nH]c(=S)n1/N=C/c1cc(Br)c(O)c(OC)c1,-14,-26,i,17,14
Cc1nn(Cc2ccc(C(=O)N3c4ccc(F)cc4CCC3C)o2)c(C)c1Br (centres undefined),-5,nt,i,17,20
O=C(N/N=C/c1cccc(O)c1)c1cc(-c2ccc3c(c2)OCO3)n[nH]1,-14,-1,i,-77,64*
COc1cc2oc(=O)c(Br)c(C)c2c(OC)c1OC,-8,-21,i,44,44*
CCN(Cc1ccccc1)C(c1ccc(C)cc1)c1nnnn1C(C)(C)C (centres undefined),-5,nt,i,61*,10
COCC(=O)N(Cc1ccccc1)c1ccccn1,-12,nt,i,17,10
N[C@@H](CSC1(c2ccc(Cl)cc2)c2ccccc2-c2ccccc21)C(=O)O,nt,nt,nt,5,44*
CC1CCCN(CC(O)CN)C1 (centres undefined),-17,47*,i,20,4
CCOC(=O)Nc1sc2c(c1C(N)=O)CCC(C)C2 (centres undefined),-30,-20,i,4,11
SMILES,Furin inh,Pf gamet viab,HSV replic up,EP2 modulator,EP2 antag
Nc1ncnc2c1C1(CCCCC1)Cc1ccccc1-2,-14,6,i,80*!,9
COc1ccc(CCN(Cc2nc3ccccc3c(=O)[nH]2)C(=O)c2ccco2)cc1,-20,nt,i,1,13
CCn1ncc(Br)c1C(=O)Nc1ccccc1OC,-27,-6,i,63*,7
O=C(CN1CCCCC1)Nc1cc(Cl)ccc1Oc1ccccc1,-25,22,i,50,1
COc1ccc(CCNC(=O)c2cnn(-c3ccc(C)c(C)c3)c2NC(=O)c2ccco2)cc1OC,-9,-4,i,44,7
ClC(Cl)c1nnc(-c2ccccc2)c(-c2c[nH]c3ccccc23)n1,-9,-9,i,12,4
OC[C@@H]1O[C@H](N2CCN([C@@H]3O[C@H](CO)[C@@H](O)[C@H](O)[C@H]3O)CC2)[C@@H](O)[C@H](O)[C@H]1O,nt,nt,nt,15,49*
